Screening data: PubChem BioAssay, National Center for Advancing Translational Sciences (NCATS)
Compounds with a hit are over-represented: about 18% of the library has one in this group of screens.
Six1-Eya2 inh: blocks human Six1 binding to Eya2 | AlphaScreen GST-Six1/His-Eya2 binding, biochemical; active compounds read low | activity change, % (concentration not given with the values) | 360,000 compounds, 0.56% hits | AID 651725; in the data active = activity change below about -65%; inconclusive = mostly about -30% to -63%
Target sequence (O00167 whole entry, looked up): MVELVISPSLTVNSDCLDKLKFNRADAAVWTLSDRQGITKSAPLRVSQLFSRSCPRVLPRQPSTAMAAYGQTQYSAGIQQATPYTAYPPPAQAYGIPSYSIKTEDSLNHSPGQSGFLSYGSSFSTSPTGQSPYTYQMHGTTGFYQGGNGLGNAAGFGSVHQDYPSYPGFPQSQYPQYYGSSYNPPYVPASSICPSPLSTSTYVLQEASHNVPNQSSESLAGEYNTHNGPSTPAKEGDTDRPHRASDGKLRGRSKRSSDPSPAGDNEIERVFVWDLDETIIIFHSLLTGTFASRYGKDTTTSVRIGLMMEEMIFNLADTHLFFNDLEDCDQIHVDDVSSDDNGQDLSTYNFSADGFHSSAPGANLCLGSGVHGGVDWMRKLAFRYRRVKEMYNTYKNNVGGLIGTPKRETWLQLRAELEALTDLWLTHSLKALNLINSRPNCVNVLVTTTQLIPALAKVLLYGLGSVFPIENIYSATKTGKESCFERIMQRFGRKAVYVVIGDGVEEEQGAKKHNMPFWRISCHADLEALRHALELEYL
Target sequence (Q15475 whole entry, looked up): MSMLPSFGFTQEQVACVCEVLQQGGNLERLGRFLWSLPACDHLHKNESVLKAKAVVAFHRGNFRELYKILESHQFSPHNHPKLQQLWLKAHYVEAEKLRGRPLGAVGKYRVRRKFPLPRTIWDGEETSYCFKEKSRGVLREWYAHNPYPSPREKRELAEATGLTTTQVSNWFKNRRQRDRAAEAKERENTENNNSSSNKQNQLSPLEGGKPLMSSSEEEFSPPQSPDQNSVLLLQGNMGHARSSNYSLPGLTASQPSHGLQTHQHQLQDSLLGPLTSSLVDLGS
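AlphaScreen luminescence read after one hour at 37 °C in darkness. Pin-transferred compounds met GST-Six1 and His-Eya2 protein (5X stock 250 nM/500 nM) plus glutathione donor and Ni-chelate acceptor beads (5X, 50 ug/mL).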
IL1B secr inh: blocks inflammasome-driven IL-1 beta release. THP-1 LPS/ATP IL-1B secretion, AlphaLISA, 16 h; active compounds read low. 360,000 compounds, 4.7% hits. activity change, % at 57.5 µM; in the data active = activity change below about -50%; inconclusive = mostly about -30% to -49%
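THP-1 cells pretreated 1 hr with compounds (up to 57.5 uM final), then stimulated with LPS (250 ng/mL final) plus ATP (1.25 mM final); secreted IL-1B measured by AlphaLISA after 16 hr, decreased signal indicating inhibition.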
CtBP-E1A inh: inhibitors of CtBP/E1A interaction; AlphaScreen GST-E1A/His-CtBP binding, 1536-well; active compounds read low; activity change, % (concentration not given with the values); 340,000 compounds, 0.49% hits; in the data active = activity change below about -65%; inconclusive = mostly about -30% to -63%
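Homogeneous bead-based format: GST-tagged E1A captured on glutathione donor beads, His-tagged CtBP on nickel acceptor beads; compounds precede bead addition by 2 h at 37 °C.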
DT40 TDP1 no CPT: qHTS for Inhibitors of human tyrosyl-DNA phosphodiesterase 1 (TDP1): qHTS in cells in absence of CPT; DT40 Tdp1-/- hTDP1 cells, no CPT, ATP luminescence, 48 h; 420,000 compounds, 15% hits; Potency, µM (series often up to 46.2 µM), for the others: top-dose activity change, negative = growth inhibition, hits mostly inhibitors; AID 686978, 2013; also: potency is read from the fitted curve at half-maximal effect; nearly all actives have a fitted effect of over 55% in size
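Compound effects on proliferation are scored in DT40 Tdp1-/-;hTDP1 cells in the absence of CPT. ATP levels (CellTiter-Glo luminescence) are recorded after a ≥48 hr, 37 °C incubation.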
TDP1 cell CPT: growth inhibition of DT40 Tdp1-/-;hTDP1 cells with camptothecin (screen for TDP1 inhibitors); chicken DT40 Tdp1-/-;hTDP1 cells + 20 nM CPT, ATP luminescence, 48 h; Potency, µM (top dose mostly 46.2 µM), inactives show at the highest dose activity change, negative = growth inhibition, usual class: inhibitors; 420,000 compounds, 12% hits; AID 686979; also: potency is read from the fitted curve at half-maximal effect; nearly all actives have a fitted effect of over 55% in size
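Cell growth measured by CellTiter-Glo luminescence after a minimum 48 h, 37 C compound exposure with 20 nM CPT in Tdp1-knockout DT40 cells stably expressing hTDP1, seeded 400/well; qHTS titration format.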
TDP1 block: TDP1 (human) enzyme inhibition; 350,000 compounds, 0.28% hits; Q9NUW8; recombinant TDP1, AlphaScreen DNA substrate cleavage; Potency, µM (titrated, usually from 130 µM), for inactives: top-dose activity change, negative = inhibition, most hits filed as inhibitors; also: potency is read from the fitted curve at half-maximal effect; nearly all actives have a fitted effect of over 40% in size
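AlphaScreen read-out: signal falls as enzyme removes the 3' tyrosine-FITC from a 5'-biotinylated DNA oligo (15 nM, 5 min, RT). Enzyme was E. coli-made recombinant Tdp1 at 1 nM, exposed to compound for 15 min beforehand; beads 10 ug/ml, 10 min.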
* marks the source's active call; other numbers are inactive results; i = inactive; ? = inconclusive; nt = no result given; [ ] = dose if it differs, or a comment. Unless noted, calls follow the shape of the dose curve; as a rule, active = well fitted curve in the direction sought with a large enough effect; inconclusive = small, poorly fitted or top-dose-only effect, or another doubt; inactive = no such curve, though single readings can be large; an effect the other way counts as inactive or inconclusive. % is scaled to controls: 0 for no effect and ±100 for the full control effect.

SMILES	Six1-Eya2 inh	IL1B secr inh	CtBP-E1A inh	DT40 TDP1 no CPT	TDP1 cell CPT	TDP1 block
NC(=S)N/N=C/C=C/c1ccccc1	-1.4	-23.1	-7.6	5.8µM*	5.8µM*	2.7%
CCOc1ccc(NC(=O)CC2C(=O)N(c3ccccc3)C(=O)N2CCc2sccc2C)cc1 (stereo unspecified)	nt	nt	nt	18.4µM*	14.6µM*	9.0%
Cc1ccc(Nc2ncc(C(=O)Nc3ccc(F)cc3F)c3ccccc23)cc1Cl	nt	nt	nt	?	16.4µM*	2.9%
O=C(O)c1nc2nc(Cl)c(Cl)nc2[nH]1	-1.5	51.8	nt	-12.2%	-5.1%	nt
COc1ccccc1-c1cc2nc(C)c(CCC(=O)NCc3cccc(Cl)c3)c(C)n2n1	nt	nt	nt	18.4µM*	?	3.5%
CCCCc1c(-c2cccc(Cl)c2)ncn1CCc1ccccc1OC	-11.3	-57.8*	-16.7	8.2µM*	8.2µM*	nt
C/C(=N\NC(=O)c1ccccc1O)c1ccc(NC(=O)Cc2ccccc2)cc1	-8.3	0.2	-4.8	-11.6%	-0.6%	56.2µM*
O=C(NCc1ccc(Cl)nc1)c1csc(COCCO)n1	-1.3	35.9	5.8	-0.4%	0.8%	nt
Cc1ccc(N(C(=O)c2snc(C(N)=O)c2N)C(CC(C)C)C(=O)NC2CCCC2)cc1 (stereo unspecified)	6.4	3.1	2.0	?	?	0.7%[0.0935 µM]
Oc1c(Br)cc(C2N=C(c3ccccc3)NO2)cc1Br (stereo unspecified)	1.9	5.6	0.1	?	?	nt
CC(=O)Nc1cccc(-c2ccnc3c2CC(C)(C(=O)Nc2cccnc2)O3)c1 (stereo unspecified)	0.3	27.9	1.1	-29.3%	-28.4%	nt
CNS(=O)(=O)c1cccc(C(=O)Nc2cccnc2)c1	7.7	2.0	-0.3	-21.9%	-4.1%	2.0%
Cc1ccc(N2C=Nc3ccc(C)c4nc(C)cc2c34)cc1	29.9	-51.6*	16.7	?	?	5.2%
O=C(CSCc1cccc(Cl)c1)NCc1ccc2c(c1)OCO2	6.8	-6.4	5.5	-7.9%	3.8%	7.7%
CCOc1ccccc1N(CC(=O)NCCSc1ccccn1)S(=O)(=O)c1ccc(C)cc1	-1.7	-27.5	-2.0	20.6µM*	?	nt
COC(=O)C1=C(C)N(c2ccccc2)/C(=C/c2cccs2)C1=O	-1.3	-2.1	0.1	?	-28.0%	-0.9%
COc1ccc(Cn2nnnc2C(c2ccccc2Cl)N2CCN(C3CCCC3)CC2)cc1 (stereo unspecified)	-1.5	?	-4.6	?	?	1.0%
CCOC(=O)N1CCC(NS(=O)(=O)c2ccc3c(c2)OCC(=O)N3)CC1	2.9	3.0	-0.6	-25.5%	?	6.0%
CCCCCN1C(C(=O)c2ccccc2)=C(NC(C)=O)c2ccccc2S1(=O)=O	nt	nt	nt	18.4µM*	16.4µM*	6.3%
CCCCOC(=O)Nc1nnc(/C=C/c2ccc(OC)cc2)s1	16.7	-2.0	3.5	?	?	0.6%
Cc1ccc(-n2cccc2C(=O)NS(=O)(=O)c2ccc(C)cc2)cc1	-1.4	11.6	1.6	28.8%	-2.0%	nt
CCc1nc2c(OCc3cc(Cl)cc(Cl)c3)cccn2c1N(C)C(=O)c1cccc(OC)c1	-7.3	-55.5*	0.4	?	?	nt
O=C(c1ccc(OC2CCN(Cc3ccccc3OC(F)F)CC2)cc1)N1CCCC1	-5.7	?	-6.9	22.5%	-10.4%	6.7%
CCC(=O)c1ccc(N2CCN(C(=O)c3cccs3)CC2)c(F)c1	2.3	6.5	-7.7	20.6µM*	?	nt
CCN(CC)S(=O)(=O)c1ccc(F)c(C(=O)OC2CC(C)OC2=O)c1 (stereo unspecified)	2.9	-7.7	6.9	-11.4%	1.3%	6.2%
SMILES	Six1-Eya2 inh	IL1B secr inh	CtBP-E1A inh	DT40 TDP1 no CPT	TDP1 cell CPT	TDP1 block
CC(C)(C)c1cc(OC(=O)C2CCCC2)ccc1O	0.2	?	-2.6	3.66µM*	5.17µM*	nt
CC(C)C[C@@H](CNCC(=O)[C@H](CC(C)C)NC(=O)c1[nH]cnc1C(=O)N[C@@H](C)CN)NC(=O)c1nc[nH]c1C(=O)N[C@@H](CC(=O)O)C(=O)O	-1.5	-55.2*	-7.2	-2.6%	-15.5%	nt
COc1ccc(C[C@H]2CN3C(=NC[C@@H]3Cc3ccccc3)N2CCNC(=O)CCC2CCCCC2)cc1	-0.9	-20.7	-3.5	16.4µM*	13µM*	6.4%
CCn1c(=O)n(CC)c2cc(N3CCCCC3)c(NC(=O)Nc3cc(C)cc(C)c3)cc21	nt	nt	nt	6.51µM*	5.8µM*	5.8%
NC(=O)c1c(-c2ccc(Cl)cc2Cl)csc1NC(=O)Cc1ccccc1	-21.1	-2.8	-3.2	9.2µM*	8.2µM*	2.7%
CCOC(=O)[C@]12CCCC=C1N(CCc1ccc(OC)c(OC)c1)C(=O)[C@H](CC(=O)NCCCCc1ccccc1)C2	-21.8	-56.9*	-18.9	16.4µM*	?	nt
O=C(CN1CCC(n2nnc3ccccc32)CC1)Nc1ccc2c(c1)CCC2	-7.0	-11.0	-0.7	?	?	2.8%
CCC(C(=O)NC1CCCC1)N(C(=O)c1snc(C(N)=O)c1N)c1ccc(C)cc1C (stereo unspecified)	-0.7	-8.0	6.5	18.4µM*	?	0.4%
CC(=O)N1CCN(c2ccc(NC(=O)c3ccc(Cl)cc3)cc2)CC1	3.7	-2.6	-1.3	-17.9%	4.5%	nt
CCOC(=O)c1cccc(NC(=O)c2ccc3c(c2)nnn3CC)c1	nt	nt	nt	?	?	7.9%
COc1ccc(/C=C\c2onc(C)c2S(=O)(=O)N2CCC(C(=O)Nc3cccc(OC)c3)CC2)cc1	nt	nt	nt	16.4µM*	14.6µM*	-4.7%
Cc1cc(N2CCN(c3ccccc3)CC2)n2cnnc2n1	nt	nt	nt	?	?	4.7%
CC(C)N(C(=O)[C@H]1C[C@H](CC(=O)NCCc2ccccn2)C(=O)N2CCc3c([nH]c4cc(-c5ccco5)ccc34)[C@]12C)C(C)C	-9.1	?	-5.6	?	?	5.8%[56.1 µM]
Cc1ccc(C2(C)NC(=O)N(CC(=O)Nc3cc(S(=O)(=O)N4CCOCC4)ccc3C)C2=O)cc1 (stereo unspecified)	0.3	17.0	-0.3	-18.0%	?	2.7%
O=C(Nc1cnn(Cc2ccc(Cl)cc2)c1)c1cccs1	0.0	-26.7	4.9	8.2µM*	11.6µM*	nt
